Most compounds without a hit are left out; they make up all but 3.3% or so of the library.
Vaccinia mCherry = qHTS for Stage-Specific Inhibitors of Vaccinia Orthopoxvirus: mCherry Reporter Primary qHTS. Vaccinia virus mCherry reporter infection, fluorescence. AID 720579, 2013. Potency, µM (top dose mostly 36.5 µM), most hits filed as inhibitors. 0.63% of 310,000 active; calls by dose curve; tested in A549 cells; also: nearly all actives have a fitted effect of over 35% in size
HCV inh = qHTS Assay for Inhibitors of Hepatitis C Virus (HCV); Huh7.5.1 HCVcc-Cre infection, luciferase reporter, 44 h; Potency, µM (titrated, usually from 41.8 µM), usual class: inhibitors; 3.4% of 340,000 active; active = well fitted inhibition curve with a large enough effect; inconclusive = small, poorly fitted or top-dose-only effect, or another doubt; inactive = no such curve, though single readings can be large or run the other way
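A cell-based infection assay in which seeded cells (1,000 per well) receive test compound after 4 h, are inoculated with HCVcc-Cre at approximately 0.5 moi, and are incubated 44 h before luminescence detection.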
Vaccinia Venus = qHTS for Stage-Specific Inhibitors of Vaccinia Orthopoxvirus: Venus Reporter Primary qHTS; Vaccinia virus Venus reporter expression, fluorescence; Potency, µM (doses to about 36.5 µM), most hits filed as inhibitors; 0.46% of 330,000 active; calls by dose curve; tested in A549 cells; also: nearly all actives have a fitted effect of over 30% in size
Of the large screens only hits and unclear results are named; the others gave an inactive call; ! = not confirmed by another sample.

CCCCOc1ccc(-c2cc(C(=O)NNC(=S)NCC)c3ccccc3n2)cc1	HCV inh 11µM (no result: Vaccinia mCherry, Vaccinia Venus)
C=CCSc1nc(N)c(C(=O)Nc2ccccc2)cc1C#N	HCV inh 3.55µM (no result: Vaccinia mCherry, Vaccinia Venus)
Cc1cc(C)n2nc(SCC(=O)c3ccccc3)nc2n1	HCV inh inconclusive
CCOc1ccc(-c2nc(N)ncc2-c2ccccc2)c(O)c1	Vaccinia mCherry inconclusive, HCV inh 10µM, Vaccinia Venus inconclusive
CC(C)=CCc1c(O)cc2c(=O)c3ccc(O)cc3oc2c1O	HCV inh inconclusive
CCOC(=O)c1sc(NC(=O)CSc2nnc(Cc3ccccc3)o2)c(C(=O)OCC)c1C	HCV inh 6.3µM (no result: Vaccinia mCherry, Vaccinia Venus)
COc1ccc(CCNc2oc(COc3ccc(Br)cc3)nc2C#N)cc1OC	HCV inh inconclusive
COc1coc(C(O)CN)cc1=O (stereo not drawn)	none
CC(=O)Nc1ccc(NC(=S)NC(=O)C2CC2)cc1	none
COCC(=O)Nc1cc(C(=O)N2CCCC(C(N)=O)C2)cc2nc(-c3ccccc3)n(C)c12 (stereo not drawn)	none (no result: HCV inh)
O=C(Nc1ccccc1)c1ccc(S(=O)(=O)NCc2cccnc2)cc1	HCV inh 8.9µM
CCC(=NCCc1ccccc1)c1c(O)n(C)c(=O)n(C)c1=O	HCV inh 8.91µM (no result: Vaccinia mCherry, Vaccinia Venus)
COc1ccccc1CNC(=O)c1[nH]c(C)c(C(C)=O)c1C	none (no result: Vaccinia mCherry, Vaccinia Venus)
CC(=O)Nc1cc([N+](=O)[O-])ccc1N1CCOCC1	none
COc1cccc(CN2C(=O)NC(C)(C3CCN(Cc4cc(Cl)ccc4O)CC3)C2=O)c1OC (stereo not drawn)	none (no result: HCV inh)
N#Cc1nc(Cc2cccc3ccccc23)oc1NCCN1CCCCC1	HCV inh 11µM (no result: Vaccinia mCherry, Vaccinia Venus)
CSc1cc(-c2ccc(Cl)cc2)c(C(=O)NC(C)C)s1	none
CC(C)N(C(=O)[C@H]1C[C@H](CC(=O)NCC23CC4CC(CC(C4)C2)C3)C(=O)N2CCc3c([nH]c4ccc(Cl)cc34)[C@]12C)C(C)C	Vaccinia mCherry inconclusive, HCV inh 15.8µM, Vaccinia Venus 12.6µM
CCOC(=O)c1c(NC(=O)Nc2ccccc2)sc(C)c1C	none
CCCCCC(=C/c1ccccc1)/C=N/Nc1ccc(S(=O)(=O)N2CCOCC2)cc1[N+](=O)[O-]	Vaccinia mCherry inconclusive, HCV inh inconclusive
CN1OC[C@@H]2CN[C@H](c3cccc(-c4ccccc4)c3)C[C@@H]21	HCV inh inconclusive
CCC(CO)Oc1cc(NCc2ccccc2Cl)c2ncn(C(C)C)c2c1 (stereo not drawn)	HCV inh 2.2µM
COc1ccc(Nc2nc(-c3cccs3)nc3ccccc23)cc1	HCV inh 4.47µM, Vaccinia Venus inconclusive
COc1ccc(OC)c(-c2csc(NC(=O)CSCc3c(C)noc3C)n2)c1	HCV inh 11µM
O=C(Cn1c(=O)n(Cc2ccc(C(=O)NCc3ccc4c(c3)OCO4)cc2)c(=O)c2ccccc21)Nc1cccc(Cl)c1	none (no result: HCV inh)
Oc1ccc(C[C@@H]2CNCCN2CCc2cc(C(F)(F)F)cc(C(F)(F)F)c2)cc1	Vaccinia mCherry 14.1µM, HCV inh inconclusive, Vaccinia Venus 10µM
O=C(NCCN1C(=O)S/C(=C\c2ccc(Cl)c(Cl)c2)C1=O)c1cnccn1	none
Cc1cc2c(c(-c3cnccn3)c1)OC(CNC(=O)c1ccccc1C(F)(F)F)C2 (stereo not drawn)	none (no result: HCV inh)
COc1ccc(Cl)cc1S(=O)(=O)N(C)CC(=O)NCc1ccc2c(c1)OCO2	none
CCC(=O)Nc1cccc(C(=O)/C=C/c2cc(Br)ccc2OC)c1	Vaccinia mCherry inconclusive, HCV inh 11µM, Vaccinia Venus inconclusive
COc1cccc(OCc2cc(C(=O)NCc3ccccn3)no2)c1	none
Cc1ccc(Cn2ccc(NC(=O)c3cc4nc(-c5ccco5)cc(C(F)(F)F)n4n3)n2)cc1	none (no result: Vaccinia mCherry, Vaccinia Venus)
O=C(N/N=C/c1c(O)ccc2ccccc12)c1[nH]ncc1Br	Vaccinia mCherry 2.5µM, HCV inh inconclusive, Vaccinia Venus inconclusive
CN(CCc1ccccc1)C(=O)c1ccc(NC(=O)Cc2cccc(NC(=O)C3CCN(C(=O)CCc4ccccc4)CC3)c2)cc1	none
COc1ccc(-c2n[nH]c(C)c2-c2cscn2)c(O)c1	Vaccinia mCherry inconclusive
Cc1ccc(NC(=O)CSc2ncccn2)cc1S(=O)(=O)N1CCCCC1	HCV inh inconclusive
C=C1C=C(C(F)F)n2ncc(C(=O)NCc3ccc(Cl)cc3Cl)c2N1	none (no result: HCV inh)
CCn1c(SC(C)C(=O)Nc2ccc(C)cc2)nnc1-c1ccccc1 (stereo not drawn)	none (no result: HCV inh)
CCN1C(=O)C(=O)c2cc(C)ccc21	none
O=C(COC(=O)c1ccc(O)cc1O)NC1CCS(=O)(=O)C1 (stereo not drawn)	none
COc1ccc2c(c1)CCC1=C2NC(=S)NC1c1ccc(N(C)C)cc1 (stereo not drawn)	Vaccinia mCherry inconclusive, HCV inh 11µM
O=C(O)c1cc2nc(-c3ccccc3)cc(-c3ccccc3)n2n1	none
COc1cc(-c2ccc3oc(-c4ccsc4)cc3c2)cc(OC)c1OC	Vaccinia mCherry inconclusive, Vaccinia Venus 14.1µM
CCCCn1c(SCC(=O)NCc2ccc(C)cc2)nc2c(sc3ccccc32)c1=O	none (no result: HCV inh)
CC(=O)c1ccc(OCC(O)CN2CCN(CC(O)COc3ccc(C(C)=O)cc3)CC2)cc1 (stereo not drawn)	none (no result: Vaccinia mCherry)
CC(=O)NCCNc1nc2c(-c3cccc(C)c3)nnn2c2ccccc12	HCV inh 14.1µM (no result: Vaccinia mCherry, Vaccinia Venus)
CCCCN1CC(N(C)CCN(C)C)CS1(=O)=O (stereo not drawn)	none (no result: HCV inh)
CCN(CC)c1ccc2c(C)c(-c3ccc(N)cc3)c(=O)oc2c1	HCV inh 8.91µM (no result: Vaccinia mCherry)
O=C(Nc1cccc(-n2cccn2)c1)C1CCCN(Cc2cc3ccccc3[nH]2)C1 (stereo not drawn)	Vaccinia mCherry 13µM, HCV inh inconclusive
CC1(c2ccc(Cl)cc2)NC(=O)N(CC(=O)N2CCCC2)C1=O (stereo not drawn)	HCV inh 16µM (no result: Vaccinia mCherry, Vaccinia Venus)
CN1CCN(C(=S)NC(=O)c2ccco2)CC1	none
O=C(Cn1ncc2c3ccccc3n(Cc3ccccc3)c2c1=O)N1CCN(c2ncccn2)CC1	HCV inh 10µM (no result: Vaccinia mCherry, Vaccinia Venus)
O=C(COC(=O)c1ccc(O)cc1O)NC12CC3CC(CC(C3)C1)C2	HCV inh 13µM (no result: Vaccinia mCherry, Vaccinia Venus)
Cc1cc2occ(CC(=O)Nc3nnc(C4CC4)s3)c2cc1C	none (no result: Vaccinia mCherry)
C/C(=N\OCC(=O)N/N=C/c1ccc(C)cc1O)c1cccs1	HCV inh 10µM (no result: Vaccinia mCherry, Vaccinia Venus)
COc1ccc(OC)c(S(=O)(=O)NC(=O)C2(C)CCN2C(=O)c2ccco2)c1 (stereo not drawn)	none (no result: HCV inh)
O=C1CN(S(=O)(=O)c2ccccc2)CCN1	none
Cn1cc(CN2CCCC(C(=O)Nc3cccc(-n4cccn4)c3)C2)cn1 (stereo not drawn)	none
Cc1cccc(N(C(=O)CNC(=O)c2ccco2)C(C(=O)NC2CCCCC2)c2cccnc2)c1 (stereo not drawn)	none
CC(C)N1CC(O)=C(c2nc3ccccc3[nH]2)C1=N	none
O=C(Cn1ncc2c3ccccc3n(Cc3ccc(F)cc3)c2c1=O)NCCCN1CCCCC1	none (no result: HCV inh)
COc1ccccc1C(=O)N/C(=N/c1nc(C)cc(C)n1)Nc1ccccc1	HCV inh 8.9µM
Cc1ccc([C@H]2C[C@@H](O)[C@H](n3cc(C4CC4)nn3)CN2Cc2cccs2)cc1	none (no result: HCV inh)
CCSc1ncc(Cl)c(C(=O)Nc2sc3c(c2C(=O)NCc2cccnc2)CCCC3)n1	HCV inh 10µM
